WRN inhibitor: inhibitors of human WRN helicase. Q14191. WRN helicase unwinding, fluorescent forked duplex, kinetic. Potency, µM (highest dose often 114 µM), inactives show top-dose activity change, negative = inhibition, most hits filed as inhibitors. 360,000 tested, 0.46% active. AID 651768; note: % is set by controls: 0 for no effect and ±100 for the full control effect; nearly all actives have a fitted effect of over 55% in size
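Kinetic fluorescence helicase assay: unwinding of a quenched forked DNA duplex (100 nM final) with 2 mM ATP final raises red fluorescence (525/598 nm). Compounds sat 15 min at room temperature with 20 nM WRN beforehand.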
Pol iota inh: blocks human DNA polymerase iota activity; Potency, µM (top dose mostly 115 µM), for inactives: at the highest dose activity, negative = inhibition, most hits filed as inhibitors; 390,000 tested, 1% active; Pol iota fluorescent replication assay, 10 min; Q9UNA4; AID 588590
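Pol iota at 10 nM preincubated 15 min with compounds at room temperature; reaction started with fluorescent substrate, 50 nM final. Fluorescence read kinetically at 0 and 10 min; buffer-only wells as negative control.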
Pol eta inh-1: DNA polymerase eta (human) inhibition; recombinant Pol eta, fluorescent DNA replication assay; Potency, µM (top dose mostly 114 µM), for inactives: at the highest dose activity change, negative = inhibition, usual class: inhibitors; 390,000 tested, 1.2% active; note: % is set by controls: 0 for no effect and ±100 for the full control effect
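Pol eta (10 nM) was preincubated with compounds for 15 min at room temperature, after which fluorescent replication substrate (50 nM final) was added to start the reaction. Fluorescence was read kinetically at 0 and 10 min.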
FEN1 inh: blocks human flap endonuclease 1; P39748; Recombinant FEN1 flap cleavage, fluorescence, 15 min; Potency, µM (highest dose often 114 µM), inactives show at the highest dose activity change, negative = inhibition, hits mostly inhibitors; 390,000 tested, 0.35% active; AID 588795; note: % is set by controls: 0 for no effect and ±100 for the full control effect; nearly all actives have a fitted effect of over 65% in size
Target sequence (P39748 whole entry, looked up): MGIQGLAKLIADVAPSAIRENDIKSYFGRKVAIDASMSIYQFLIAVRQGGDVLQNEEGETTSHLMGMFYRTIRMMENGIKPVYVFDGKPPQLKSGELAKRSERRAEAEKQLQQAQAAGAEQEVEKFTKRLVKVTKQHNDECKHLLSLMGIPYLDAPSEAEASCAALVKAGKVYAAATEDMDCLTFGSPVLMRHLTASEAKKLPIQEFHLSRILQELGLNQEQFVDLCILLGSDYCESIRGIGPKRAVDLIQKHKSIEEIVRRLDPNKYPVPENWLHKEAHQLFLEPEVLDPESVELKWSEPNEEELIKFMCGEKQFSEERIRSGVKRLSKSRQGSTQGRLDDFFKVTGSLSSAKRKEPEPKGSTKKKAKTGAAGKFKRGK
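Recombinant FEN1 (10 nM) was preincubated with pin-transferred compounds for 15 min at room temperature, then flap DNA substrate (50 nM final) was added. Plates were read at 0 and 15 min, and normalized concentration–response data were fitted to a four-parameter Hill equation.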
Pol kappa inh-1: DNA polymerase kappa (human) inhibition; purified Pol kappa, fluorescent DNA synthesis assay, 10 min; Potency, µM (titrated, usually from 107 µM), inactives show at the top dose activity, negative = inhibition, usual class: inhibitors; 400,000 tested, 0.53% active; note: % is set by controls: 0 for no effect and ±100 for the full control effect
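10 nM Pol kappa preincubated 15 min at room temperature with compounds, then reaction started with substrate at 50 nM final. Fluorescence read kinetically at 0 and 10 min; buffer-only wells served as negative control.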
POLB inh: DNA polymerase beta (human) inhibition | P06746 | Pol beta primer extension/strand displacement, fluorescence kinetic | Potency, µM (doses to about 114 µM), without a hit: at the highest dose activity change, negative = inhibition, most hits filed as inhibitors | 340,000 tested, 1.3% active | AID 485314; note: % is set by controls: 0 for no effect and ±100 for the full control effect
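Pol beta (10 nM) and compounds were preincubated 15 min at room temperature, then 50 nM substrate (final) started primer extension/strand displacement. Reads were taken at 0 and 10 min; concentration-response data were fitted to a four-parameter Hill equation.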
Pol kappa inh-2: confirmation of human DNA polymerase kappa inhibitors; purified Pol-kappa, fluorescent strand-displacement substrate; 920 tested, 76% active; Potency, µM, actives largely listed as inhibitors; shares compounds with Pol eta inh-1
Pol eta inh-2: confirmation of human DNA polymerase eta inhibitors | shares compounds with Pol eta inh-1 | Pol eta primer extension, TAMRA/BHQ fluorescence, 10 min | Potency, µM, most hits filed as inhibitors | 2,600 tested, 64% active | AID 720502
* hit, by the source's call; [ ] = remark or other dose. Sampled rows, rich in hits. Any-hit rate of the full collection: about 2.4%. Calls come from the whole dose curve; as a rule, active = well fitted curve in the direction sought with a large enough effect; inconclusive = small, poorly fitted or top-dose-only effect, or another doubt; inactive = no such curve, though single readings can be large; an effect the other way counts as inactive or inconclusive. Potency is the fitted concentration of half-maximal effect.

`O=C(Nc1cccnc1Cl)c1ccc(=O)oc1` gave WRN inhibitor inconclusive, Pol iota inh 22µM*, Pol eta inh-1 20µM*, FEN1 inh 20µM*, Pol kappa inh-1 45µM*, POLB inh 13µM* and Pol eta inh-2 inconclusive.
Screening CCOc1ccccc1/C=N/NC(=O)c1cccc(S(=O)(=O)N(CC)CC)c1 returned WRN inhibitor -10%, Pol iota inh 31%, Pol eta inh-1 -6%, FEN1 inh 2%, Pol kappa inh-1 0% and POLB inh -24%.
Screening Cc1ccc(-n2nc3ccc(NC(=S)NC(=O)/C=C/c4ccco4)cc3n2)cc1 returned WRN inhibitor -18%, Pol iota inh 14%, Pol eta inh-1 inconclusive, FEN1 inh -4%, Pol kappa inh-1 -8% and POLB inh -13%.
For Cc1ccc(CSc2nc(-c3ccc(C(C)(C)C)cc3)nc3cc(=O)[nH]n23)cc1 the results were Pol iota inh inconclusive, Pol eta inh-1 50µM*, FEN1 inh -8%, Pol kappa inh-1 inconclusive, POLB inh inconclusive and Pol eta inh-2 85*.
Cc1cccc(Oc2ccc3c(c2)Oc2ccccc2NC3=O)c1 was read as Pol iota inh 71µM*, Pol eta inh-1 50µM*, FEN1 inh -21%, Pol kappa inh-1 inconclusive, POLB inh 13µM* and Pol eta inh-2 inconclusive.
Screening Cc1c(C(=O)NCc2ccc(F)cc2)sc2nc(-c3ccc(F)cc3)cn12 returned Pol iota inh -14%, Pol eta inh-1 -10%, FEN1 inh -23%, Pol kappa inh-1 -11%[60.1 µM] and POLB inh 1%.
CC(C)Sc1nc2sc3c(c2c2nnc(SCC(=O)NCc4ccco4)n12)CCCC3 was read as WRN inhibitor -13%[11.6 µM], Pol iota inh inconclusive, Pol eta inh-1 4.5µM*, FEN1 inh -17%, Pol kappa inh-1 -18%, POLB inh -11% and Pol eta inh-2 67*.
O=C(O)c1[nH]c2ccc(Cl)cc2c1CC(=O)N1CCN(C(=O)c2ccco2)CC1 was read as WRN inhibitor inconclusive, Pol iota inh inconclusive, Pol eta inh-1 7.1µM*, FEN1 inh -16%, Pol kappa inh-1 50µM*, POLB inh 13µM* and Pol eta inh-2 30*.
`CC(/C=C/c1ccco1)=N\NC(=O)c1cc(Cl)ccc1O` gave WRN inhibitor inconclusive, Pol iota inh 40µM*, Pol eta inh-1 22µM*, FEN1 inh -6%, Pol kappa inh-1 79µM*, POLB inh inconclusive and Pol eta inh-2 inconclusive.
COC(=O)c1ccc(C)c(NC(=O)CSc2sc3c(O)cc(=O)[nH]c3c2C#N)c1 was read as WRN inhibitor inconclusive, Pol iota inh 13µM*, Pol eta inh-1 10µM*, FEN1 inh inconclusive, Pol kappa inh-1 22µM*, POLB inh 35µM*, Pol kappa inh-2 inconclusive and Pol eta inh-2 inconclusive.
COc1cc(/C=C2\C(C)=C(C#N)c3nc(N)c(C#N)c(C)c32)ccc1OCC(=O)O was read as WRN inhibitor -15%, Pol iota inh -25%, Pol eta inh-1 22µM*, FEN1 inh inconclusive, Pol kappa inh-1 -35%, POLB inh 2% and Pol eta inh-2 38*.
For COc1ccc(Cn2c(C(=O)O)c(CNCc3ccccc3F)c3ccc(OC)cc32)cc1 the results were Pol iota inh 3%, FEN1 inh 11%, Pol kappa inh-1 -4% and POLB inh -1%.
CCSC1=NSC2=NC(=O)/C(=C\c3coc4ccccc4c3=O)C(=N)N12 was read as WRN inhibitor inconclusive, Pol iota inh inconclusive, Pol eta inh-1 20µM*, FEN1 inh inconclusive, Pol kappa inh-1 -19%, POLB inh 28µM* and Pol kappa inh-2 inconclusive.
CCc1cccc(NC(=O)CCS(=O)(=O)c2ccc(Br)cc2)c1 was read as WRN inhibitor inconclusive, Pol iota inh -2%, Pol eta inh-1 25µM*, FEN1 inh -17%, Pol kappa inh-1 0%, POLB inh 7.1µM*, Pol kappa inh-2 42* and Pol eta inh-2 85*.
For CCN=c1scc(-c2cccs2)n1/N=C/c1cc(OC)ccc1O the results were WRN inhibitor -27%[57.1 µM], Pol iota inh -3%, Pol eta inh-1 -14%, FEN1 inh 4%, Pol kappa inh-1 -2% and POLB inh -9%.
COC(=O)c1sc(-c2ccc(C(C)(C)C)cc2)cc1NC(=O)c1ccccc1C(=O)O was read as WRN inhibitor 2%[11.6 µM], Pol iota inh -19%, Pol eta inh-1 89µM*, FEN1 inh -9%, Pol kappa inh-1 2%, POLB inh inconclusive and Pol kappa inh-2 inconclusive.
`Cc1ccc(O)c(N=Cc2cc(Cc3ccccc3)cc([N+](=O)[O-])c2O)c1` gave WRN inhibitor inconclusive, Pol iota inh inconclusive, Pol eta inh-1 79µM*, FEN1 inh inconclusive, Pol kappa inh-1 inconclusive, POLB inh 5.6µM* and Pol kappa inh-2 67*.
For CCn1c2ccccc2c2cc(NC(=O)COC(=O)c3ccccc3F)ccc21 the results were WRN inhibitor -9%[57.1 µM], Pol iota inh 23%, Pol eta inh-1 -15%, FEN1 inh -4%, Pol kappa inh-1 -12% and POLB inh 24%.
`Cc1cccc(C)c1NC(=O)CN(C)C(=O)c1ccc2nc[nH]c2c1` gave WRN inhibitor -8%[11.6 µM], Pol iota inh 22µM*, Pol eta inh-1 inconclusive, FEN1 inh -2%, Pol kappa inh-1 inconclusive and Pol eta inh-2 67*.
`Cc1sc2c(c1C)c(=O)n(-c1ccccc1)c(=O)n2CC(=O)c1ccc(Cl)cc1` gave Pol iota inh 5%, FEN1 inh -2%, Pol kappa inh-1 -13% and POLB inh 5%.
Cc1cc(SCC(=O)c2ccc3c(c2)OCO3)nc2ccccc12 was read as WRN inhibitor -20%, Pol iota inh -1%, Pol eta inh-1 -8%, FEN1 inh -15%, Pol kappa inh-1 -17% and POLB inh 0%.
`O=C1CS/C(=N\N=C\c2ccco2)N1c1ccccc1` gave WRN inhibitor -9%[11.6 µM], Pol iota inh inconclusive, Pol eta inh-1 inconclusive, FEN1 inh -12%, Pol kappa inh-1 inconclusive, POLB inh inconclusive, Pol kappa inh-2 inconclusive and Pol eta inh-2 inconclusive.

Bioassay records (PubChem BioAssay)
